Screening results as filed in PubChem.
ASK1 primary: inhibitors of human ASK1 kinase | AID 1159602 | Q99683 | inhibition, % at 7.44 µM | AlphaScreen MKK6 phosphorylation by ASK1, luminescence | 22,000 tested, 0.99% active; in the data active means inhibition above about 35%
ULK1 inh: human ULK1 kinase inhibition, primary screen | AlphaScreen Atg13 phosphorylation by ULK1, luminescence | 30,000 tested, 1.9% active | inhibition, % at 5.96 µM | O75385; in the data active means inhibition above about 43%
Target sequence (O75385 whole entry, looked up): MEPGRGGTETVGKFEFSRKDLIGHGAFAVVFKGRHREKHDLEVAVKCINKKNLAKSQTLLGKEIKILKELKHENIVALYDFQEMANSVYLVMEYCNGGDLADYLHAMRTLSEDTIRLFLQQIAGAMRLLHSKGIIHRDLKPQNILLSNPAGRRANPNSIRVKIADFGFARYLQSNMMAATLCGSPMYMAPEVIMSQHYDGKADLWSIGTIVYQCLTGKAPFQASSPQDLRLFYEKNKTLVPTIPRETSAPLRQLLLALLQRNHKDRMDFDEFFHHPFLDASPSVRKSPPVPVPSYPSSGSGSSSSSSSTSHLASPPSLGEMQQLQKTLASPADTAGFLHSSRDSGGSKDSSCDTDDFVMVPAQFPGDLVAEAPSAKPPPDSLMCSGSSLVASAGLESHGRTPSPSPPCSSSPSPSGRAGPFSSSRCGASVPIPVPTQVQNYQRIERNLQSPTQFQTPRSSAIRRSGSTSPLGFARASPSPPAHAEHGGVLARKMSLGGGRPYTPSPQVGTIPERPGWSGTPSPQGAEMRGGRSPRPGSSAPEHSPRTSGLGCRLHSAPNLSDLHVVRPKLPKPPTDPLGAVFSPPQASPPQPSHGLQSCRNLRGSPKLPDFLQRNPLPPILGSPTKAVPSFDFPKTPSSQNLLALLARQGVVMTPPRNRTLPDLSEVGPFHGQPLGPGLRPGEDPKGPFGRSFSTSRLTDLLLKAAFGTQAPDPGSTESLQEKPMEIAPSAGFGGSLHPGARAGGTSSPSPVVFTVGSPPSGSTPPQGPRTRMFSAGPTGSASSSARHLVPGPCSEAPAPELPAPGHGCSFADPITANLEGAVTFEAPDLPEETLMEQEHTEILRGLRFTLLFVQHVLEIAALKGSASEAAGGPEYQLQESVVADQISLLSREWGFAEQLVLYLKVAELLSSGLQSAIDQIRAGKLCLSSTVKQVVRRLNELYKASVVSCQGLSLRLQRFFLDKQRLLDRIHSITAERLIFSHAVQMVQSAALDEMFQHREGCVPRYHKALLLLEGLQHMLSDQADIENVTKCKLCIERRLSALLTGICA
Of the large screens only hits and unclear results are named; the others gave an inactive call; ! = a repeat was not active. Compounds with a hit are over-represented: about 2.4% of the library has one in this group of screens.

CC(C)[C@H](O)C(=O)N[C@H]1CC[C@H](C(=O)Nc2ccc3[nH]ncc3c2)C1	none
c1cncc(CNc2nc(N3CCOCC3)nc3c2ncn3C2CCCCC2)c1	none
O=C(Nc1ccc2[nH]ncc2c1)[C@H](O)c1ccccc1	ULK1 inh 49
FC(F)(F)c1cccc(CNc2nc(-c3ccccc3)nc3c2ncn3-c2ccccc2)c1	none
CCN(CC)C(=O)C1CCCN(c2nc(NCc3nc4ccccc4[nH]3)c3cc(OC)c(OC)cc3n2)C1 (stereo not given)	ULK1 inh 49
Clc1ncc(-c2ccncc2)c2nc(Cc3ccc(Br)cc3)[nH]c12	none
Cc1cncc2cccc(S(=O)(=O)N3CCCNC[C@@H]3C)c12	ULK1 inh 81!
CC(C)n1cnc2c(Nc3ccc4c(c3)OCO4)nc(NC3CCC(O)CC3)nc21 (stereo not given)	none
CC(C)n1cnc2c(NCc3cccc(C(F)(F)F)c3)nc(NC3CCC(O)CC3)nc21 (stereo not given)	none
CN(C)C1CCN(c2cc(-c3cn[nH]c3)ccc2NC(=O)[C@@](C)(O)c2ccc(Br)cc2)CC1	none
CC(=O)Nc1ccc(Nc2cc(C)nc(N3CCN(c4ccccn4)CC3)n2)cc1	none
Nc1nc(NCCc2ccc(O)cc2)cc(-c2ccccc2)n1	none
COc1ccc(CCNc2nc(Nc3nc4ccccc4n3C)nc3nc[nH]c23)cc1	none
O=C(Nc1ccc(N2CCOCC2)cc1)c1ccc2nc(Nc3ccccn3)sc2c1	ULK1 inh 52
Cc1ncn(-c2ccc(Nc3nccc(-c4ccc(N5CCC(O)CC5)nc4)n3)cc2)n1	ULK1 inh 46
Cc1ncn(-c2ccc(Nc3ncc4cccc(-c5cncc(C(=O)N6CCOCC6)c5)c4n3)cc2)n1	none
CCC(=O)c1c(O)cc(O)cc1O	ULK1 inh 62 (no result: ASK1 primary)
Fc1cc(-c2nc(Nc3cccc(CN4CCCC4)c3)ncc2F)cc(N2CCOCC2)c1	ULK1 inh 70
Fc1cc(-c2ccnc(Nc3cccc(CN4CCOCC4)c3)n2)cc(N2CCOCC2)c1	none
Cc1cccc(Nc2ccc3c(cnn3-c3cccc(C(=O)NCCN4CCN(C)CC4)c3)c2)c1Cl	none
Cc1cnc(-c2ccccc2)nc1Nc1ccc(N2CCOCC2)cc1	none
Cn1c(Nc2nc3ncnc(NCCOc4ccccc4)c3[nH]2)nc2ccccc21	none
O=C1CCCN1CCCNc1cc(NCc2cccc(C(F)(F)F)c2)ncn1	none
O=C(Nc1ccc(N2CCOCC2)cc1)c1ccnc(NCCN2CCOCC2)c1	ULK1 inh 47
Clc1cc(NC2CC2)ncn1	none
CC(=O)Nc1ccc(NC(=O)c2cccc(Nc3ccc(N4CCOCC4)cc3)n2)cc1	none
CCN(CC)C(=O)C1CCCN(c2nc(N)c3ncn(C4CCCCC4)c3n2)C1 (stereo not given)	none
CC(C)n1cnc2c(N)nc(Nc3ccc(-n4ccnc4)cc3)nc21	none
COc1cc(Nc2nc(NCc3cccc(C(F)(F)F)c3)c3ncn(Cc4ccc(C(F)(F)F)cc4)c3n2)cc(OC)c1OC	none
O=C(Nc1ccc2[nH]ncc2c1)[C@@H]1CCCN1C(=O)[C@H](O)c1ccccc1Cl	none
COc1ccc2c(c1)CC(c1nc3c(OCCN(C)C)cc(-c4cn[nH]c4C)cc3s1)CO2 (stereo not given)	none
CC(=O)c1cccc(-c2nc(Nc3ccc(N4CCOCC4)cc3)c3ncn(C(C)C)c3n2)c1	ULK1 inh 56
CC(=O)Nc1ccc(Nc2nc(-c3cccc(N)c3)nc3c2ncn3C(C)C)cc1	none
Oc1cc(O)cc(O)c1	none (no result: ASK1 primary)
Cc1ccc(-c2cccc3cnc(Nc4ccc(C(=O)N5CCCC5)cc4)nc23)cn1	ULK1 inh 63
COc1cc2nc(Nc3cc(OC)c(OC)c(OC)c3)nc(NC3CC3)c2cc1OC	none
Cc1cncc2cccc(NC3CCCNC3)c12 (stereo not given)	ULK1 inh 72
Cc1cc(Nc2ccc(N3CCOCC3)cc2)nc(N2CCN(c3ccccn3)CC2)n1	ASK1 primary 46
O=C(Nc1ccc2[nH]ncc2c1)C1CCCNC1 (stereo not given)	none
COc1cc(NC(=O)c2cncc(-c3cccc(C(C)=O)c3)c2)cc(OC)c1OC	none
O=C(Nc1ccc(N2CCOCC2)cc1)c1cccc(Nc2ccc(-n3ccnc3)cc2)n1	ULK1 inh 50
COc1cccc(OCc2nc3ccc(-c4cn[nH]c4)cc3s2)c1	none
CC[C@@H](C(=O)[C@@H](C)[C@@H](O)[C@H](C)CCc1ccc(C)c(O)c1C(=O)O)[C@H]1O[C@](CC)([C@H]2CC[C@](O)(CC)[C@H](C)O2)C[C@@H]1C	ULK1 inh 70 (no result: ASK1 primary)
O=C(Nc1ccc2[nH]ncc2c1)[C@@H]1CCCN1	none
Cc1cnc(NCCN2CCOCC2)nc1Nc1ccc(N2CCOCC2)cc1	none
Nc1cccc(-c2nc(NC3CC3)c3ncn(Cc4ccc(C(F)(F)F)cc4)c3n2)c1	none
CC(C)n1cnc2c(Nc3ccc(N4CCOCC4)cc3)nc(-c3ccc(C(N)=O)cc3)nc21	ULK1 inh 63
